{"source": "PubChem BioAssay (Tox21)", "note": "Calls of active or inactive are those of the source. Calls come from the whole dose curve; as a rule, active = well fitted curve in the direction sought with a large enough effect in the repeat runs; inconclusive = weak or mixed curves; inactive = flat fitted curve, though single readings scatter. Positions of bridges follow the written chain, without caps; N, C: chain ends. Non-standard residues stand in square brackets, D forms with d. Residues, ends and D or L forms follow the SMILES beside them. *: point of attachment. X1 = CC[C@@H](C)[C@@H](N)C1=N[C@H](C(=O)*)CS1; d(aIle) = CC[C@H](C)[C@@H](N)C(=O)O; dOrn = NCCC[C@@H](N)C(=O)O"}
{"test": "qHTS assay to test for compound auto fluorescence at 590 nm (red) in HEK293 cells (AID 720679)", "conditions": "red autofluorescence 540/590 nm; series mostly up to 46 µM", "source_text": "National Center for Advancing Translational Sciences [NCATS]\nNIH Chemical Genomics Center [NCGC]\nU.S. Environmental Protection Agency [EPA]\nNational Institutes of Environmental Health Sciences [NIEHS]\nNational Toxicology Program [NTP]\nU.S. Food and Drug Administration [FDA]\nCompound auto fluorescence often interferes with screening of the compound library against various biological targets and signaling pathways. Some of these compounds may have fluorophoric properties. Such properties may interfere with the assay outputs resulting in false positives and/or negatives. To decrease such complications and ensure the compound activities are relevant in terms of biological response, the Tox21 10K compound library was screened for auto fluorescence.\nFrom the fluorophores used as reporter signals in our screening assays, the auto fluorescence equivalencies of compounds against three fluorophores have been evaluated: Triamterene, Fluorescein and Rose Bengal sodium for blue, green and red fluorescence, respectively. The fluorescence intensities were measured using Excitation/Emission wavelengths at 405/460nm, 485/535nm and 540/590nm for blue, green and red labels, respectively. This assay includes the red fluorescence data.\nTox21 Assay Protocol Summary:\n2,000 HEK293 cells in 5 uL of culture medium containing 10% dialyzed FBS per well were dispensed into black wall/clear bottom 1536-well plates using a Multidrop Combi Dispenser (Thermo Scientific). The assay plates were incubated for 4-5 hr at 37C to allow cell attachment to the well bottom, followed by the transfer of 23 nL compound or DMSO vehicle by a pintool work station (Kalypsys, San Diego, CA). After the assay plates were incubated overnight at 37C and 5% CO2, fluorescence intensities in the assay plates were measured by an Envision (PerkinElmer, Shelton, CT) plate reader using three labels for measuring blue, green and red fluorescence at […] 460, 535 and 590nm respectively."}
{"smiles": "C=CC[N@@+]12CC[C@@]34c5ccccc5N5/C=C6/[C@H]7C[C@H]8[C@@]9(CC[N@@+]8(CC=C)C/C7=C/CO)c7ccccc7N(/C=C(/[C@@H](C[C@@H]31)/C(=C\\CO)C2)[C@H]54)[C@@H]69", "outcome": "inactive"}
{"smiles": "Cc1cc(N)c2ccccc2[n+]1CCCCCCCCCC[n+]1c(C)cc(N)c2ccccc21", "outcome": "inactive"}
{"smiles": "O=C(O)COc1ccccc1/C=N/NC(=O)c1ccncc1", "outcome": "inactive"}
{"smiles": "CCOc1ccc(NC(=S)Nc2ccc(OCC)cc2)cc1", "outcome": "inactive"}
{"smiles": "C[S+](C)CCC(N)C(=O)O", "note": "(stereo not given)", "outcome": "inactive"}
{"smiles": "CC[C@@H](C)[C@@H](N)C1=N[C@H](C(=O)N[C@@H](CC(C)C)C(=O)N[C@@H](CCC(=O)O)C(=O)N[C@@H](C(=O)N[C@@H]2CCCCNC(=O)[C@@H](CC(N)=O)NC(=O)[C@@H](CC(=O)O)NC(=O)[C@@H](Cc3cnc[nH]3)NC(=O)[C@@H](Cc3ccccc3)NC(=O)[C@@H]([C@H](C)CC)NC(=O)[C@@H](CCCN)NC2=O)[C@@H](C)CC)CS1", "note": "(X1-LE[d(aIle)][dK][dOrn][dI][dF][dH][dD][dN]; lactam 4-C)", "outcome": "inactive"}
{"smiles": "CC(=O)OCC(=O)[C@@]1(O)CC[C@H]2[C@@H]3C[C@H](C)C4=CC(=O)C=C[C@]4(C)[C@H]3[C@@H](O)C[C@@]21C", "outcome": "inactive"}
{"smiles": "C[C@H](NCCc1ccc(O)cc1)[C@H](O)c1ccc(O)cc1", "outcome": "inactive"}
{"smiles": "CC(C)c1ncc([N+](=O)[O-])n1C", "outcome": "inactive"}
{"smiles": "N#Cc1nc(Cl)c(Cl)c(Cl)c1Cl", "outcome": "inactive"}
{"smiles": "O=C1c2ccccc2-c2n[nH]c3cccc1c23", "outcome": "inactive"}
{"smiles": "CON=C1C[C@]2(C[C@@H]3C[C@@H](C/C=C(\\C)C[C@@H](C)/C=C/C=C4\\CO[C@@H]5[C@H](O)C(C)=C[C@@H](C(=O)O3)[C@]45O)O2)O[C@H](/C(C)=C/C(C)C)[C@H]1C", "outcome": "inactive"}
{"smiles": "CCCCCCCCOC(=O)c1cc(O)c(O)c(O)c1", "outcome": "inactive"}
{"smiles": "CC(C)(S)C(=O)N[C@@H](CS)C(=O)O", "outcome": "inactive"}
{"smiles": "CO[C@H]1C[C@H](O[C@H]2[C@H](C)[C@@H](O[C@@H]3O[C@H](C)C[C@H](N(C)C)[C@H]3O)[C@@H](C)C[C@]3(CO3)C(=O)[C@H](C)[C@@H](O)[C@@H](C)[C@@H](C)OC(=O)[C@@H]2C)O[C@@H](C)[C@@H]1O", "outcome": "inactive"}
{"smiles": "CC[C@@H](C(=O)[C@@H](C)[C@@H](O)[C@H](C)CCc1ccc(C)c(O)c1C(=O)O)[C@H]1O[C@](CC)([C@H]2CC[C@](O)(CC)[C@H](C)O2)C[C@@H]1C", "outcome": "inactive"}
{"smiles": "NS(=O)(=O)c1cc(Cl)c(Cl)c(S(N)(=O)=O)c1", "outcome": "inactive"}
{"smiles": "CCOc1cc(CC(=O)N[C@@H](CC(C)C)c2ccccc2N2CCCCC2)ccc1C(=O)O", "outcome": "inactive"}
{"smiles": "COc1ccc([C@@H]2CC(=O)c3c(O)cc(O[C@@H]4O[C@H](CO[C@@H]5O[C@@H](C)[C@H](O)[C@@H](O)[C@H]5O)[C@@H](O)[C@H](O)[C@H]4O)cc3O2)cc1O", "outcome": "inactive"}
{"smiles": "CCCOC(=O)c1ccc(O)cc1", "outcome": "inactive"}
{"smiles": "CCCCCCCCCCCC[n+]1ccc2ccccc2c1", "outcome": "inactive"}
{"smiles": "CCN(CC)CCNC(=O)c1ccc(NS(C)(=O)=O)cc1", "outcome": "inactive"}
{"smiles": "O=C1c2ccccc2C(=O)C1c1ccc(F)cc1", "outcome": "inactive"}
{"smiles": "CC(C)[N+]1(C)[C@@H]2CC[C@H]1CC(OC(=O)C(CO)c1ccccc1)C2", "note": "(stereo not given in full)", "outcome": "inactive"}
{"smiles": "COC1[C@@H](O[C@@H]2O[C@H](C)[C@@H](O[C@H]3C[C@@](C)(O)[C@H](OC(=O)CC(C)C)[C@H](C)O3)[C@H](N(C)C)[C@H]2O)[C@@H](CC=O)C[C@@H](C)[C@@H](O)/C=C/C=C/C[C@@H](C)OC(=O)C[C@H]1OC(C)=O", "note": "(stereo not given in full)", "outcome": "inactive"}
{"smiles": "CC[C@H]1OC(=O)C[C@@H](O)[C@H](C)[C@@H](O[C@@H]2O[C@H](C)[C@@H](O)[C@H](N(C)C)[C@H]2O)[C@@H](CCN2C[C@H](C)C[C@H](C)C2)C[C@@H](C)C(=O)/C=C/C(C)=C/[C@@H]1CO[C@@H]1O[C@H](C)[C@@H](O)[C@@H](OC)[C@H]1OC", "outcome": "inactive"}
{"smiles": "CC(C)OC(=O)Nc1ccc2nc(-c3cscn3)[nH]c2c1", "outcome": "inactive"}
{"smiles": "c1ccc2occc2c1", "outcome": "inactive"}
{"smiles": "CCCCCN=C(N)N/N=C/c1c[nH]c2ccc(OC)cc12", "outcome": "inactive"}
{"smiles": "O=C(CCCCCCCCc1cccnc1)N1CCC(C=C(c2ccccc2)c2ccccc2)CC1", "outcome": "inactive"}
{"smiles": "O=C(N[C@H](CO)[C@H](O)c1ccc([N+](=O)[O-])cc1)C(Cl)Cl", "outcome": "inactive"}
{"smiles": "N[C@@H](Cc1cnc[nH]1)C(=O)O", "outcome": "inactive"}
{"smiles": "CC(C)[C@H](NC(=O)[C@H](CC(=O)O)NC(=O)[C@H](CCCCN)NC(=O)[C@@H](N)CCCN=C(N)N)C(=O)N[C@@H](Cc1ccc(O)cc1)C(=O)O", "note": "(H-RKDVY-OH)", "outcome": "inactive"}
{"smiles": "Cc1cn([C@H]2C[C@H](O)[C@@H](CO)O2)c(=O)[nH]c1=O", "outcome": "inactive"}
{"smiles": "CO[C@H]1C[C@@H]2CC[C@@H](C)[C@@](O)(O2)C(=O)C(=O)N2CCCC[C@H]2C(=O)O[C@H]([C@H](C)C[C@@H]2CC[C@@H](O)[C@H](OC)C2)CC(=O)[C@H](C)C=C(C)[C@@H](O)[C@@H](OC)C(=O)[C@H](C)C[C@H](C)/C=C/C=CC=C1C", "outcome": "inactive"}
{"smiles": "NCC[C@H](O)C(=O)N[C@@H]1C[C@H](N)[C@@H](O[C@H]2O[C@H](CN)CC[C@H]2N)[C@H](O)[C@H]1O[C@H]1O[C@H](CO)[C@@H](O)[C@H](N)[C@H]1O", "outcome": "inactive"}
{"smiles": "CN1C(=O)C[C@@H](C(=O)N[C@@H](Cc2cnc[nH]2)C(=O)N2CCC[C@H]2C(N)=O)NC1=O", "outcome": "inactive"}
{"smiles": "C[N+]1(CCCCC[N+]2(C)CCCC2)CCCC1", "outcome": "inactive"}
{"smiles": "CCCCC[C@H](O)/C=C/[C@@H]1[C@@H](C/C=C\\CCCC(=O)O)[C@@H](O)C[C@H]1O", "outcome": "inactive"}
{"smiles": "CO[C@H](C(=O)[C@@H](O)[C@@H](C)O)C1Cc2cc3cc(O[C@H]4C[C@@H](O[C@H]5C[C@@H](O)[C@H](O)[C@@H](C)O5)[C@@H](O)[C@@H](C)O4)c(C)c(O)c3c(O)c2C(=O)[C@H]1O[C@H]1C[C@@H](O[C@H]2C[C@@H](O[C@H]3C[C@](C)(O)[C@H](O)[C@@H](C)O3)[C@H](O)[C@@H](C)O2)[C@H](O)[C@@H](C)O1", "note": "(stereo not given in full)", "outcome": "inactive"}
